Experimental findings from PubChem BioAssay (NCATS) are described below.

Assay [1] deals with Methanococcus maripaludis chaperonin (MmCpn) (UniProt Q6LX38). Briefly: High-Throughput Screening for Modulators of Cytosolic Chaperonin Activity: MmCpn Primary Screen (AID 488978).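 Also: 50 nM MmCpn enzyme hydrolysing 30 µM ATP at 37 °C; 0% is about no effect.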 In a few lines:
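ADP formation read by HTRF Transcreener, 665/590 nm emission after 320 nm excitation. Enzyme: archaeal chaperonin at 50 nM final; substrate ATP 30 uM final; 10 min, 37C, after 5 min compound preincubation at RT.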

Assay [2] addresses Transient receptor potential cation channel subfamily V member 1 (Homo sapiens) (UniProt Q8NER1). Put plainly: HTS Assay for Compounds that Act as Enhancers of the Vanilloid Receptor 1 (AID 488979). Also: 0% is about no effect. In a few lines:
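TRPV1 cells loaded with Fluo-8 calcium dye; compound added and Ca2+ signal (ex 480/em 520 nm) followed 3 min, then capsaicin at EC20 added and read 2 more min to detect enhancement.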

In assay [3] the target is Thyrotropin receptor (Homo sapiens) (UniProt P16473). Briefly: qHTS Assay for Antagonists of the Thyroid Stimulating Hormone Receptor (AID 488980). Also: series mostly up to about 58 µM; 0% is about no effect. In a few lines:
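TSHR-HEK293 cells; 70 uM RO 20-1724 PDE inhibitor; compound + EC80 TSH (4 nM final); anti-cAMP cryptate antibody/cAMP-d2 in lysis buffer, 30 min RT; HTRF 665/620 nm read.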

For assay [4], the target named is D(1A) dopamine receptor (Homo sapiens) (UniProt P21728). Put plainly: HTS Assay for Allosteric Agonists of the Human D1 Dopamine Receptor: Primary Screen for Potentiators (AID 488982). Also: 0% is about no effect. In a few lines:
(§1)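 Tetracycline-induced HEK293 Trex D1 cells with forced coupling to calcium, loaded with no-wash calcium dye; kinetic fluorescence read 180 s after compound addition for agonism, then a further 180 s after an EC20 dopamine challenge for potentiation.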

The target is the same in assay [5]. Briefly: HTS Assay for Allosteric Agonists of the Human D1 Dopamine Receptor: Primary Screen for Antagonists (AID 488983).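 Also: calcium flux response to an EC80 dopamine challenge measured with no-wash dye; nearly all actives have a fitted effect of over 65% in size.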 Also: potency is read from the fitted curve at half-maximal effect. In a few lines: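 Calcium-flux read-out in inducible HEK293 T-REx cells expressing D1, dye-loaded 30–90 min at room temperature. Kinetic reads: 180 s after compound (agonist phase), then 180 s after an EC80 dopamine challenge.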
Assay [6] is described as follows: Validation screen for small molecules that induce genotoxicity in human embryonic kidney (HEK293T) cells expressing luciferase-tagged ELG1 (AID 493106). Also: potency is read from the fitted curve at half-maximal effect. A digest of the protocol: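 ELG1-luciferase reporter readout (ONE-Glo, 30 min, room temperature) after 16 hr compound treatment at 37 °C of HEK293T cells at 2,000 per well. Rising luminescence flags genotoxic stress.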

Assay [7] deals with ATPase family AAA domain-containing protein 5 (Homo sapiens) (UniProt Q96QE3). Briefly: Validation screen for small molecules that inhibit ELG1-dependent DNA repair in human embryonic kidney (HEK293T) cells expressing luciferase-tagged ELG1 (AID 493107).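 Also: series mostly up to about 46 µM; % is scaled to controls: 0 for no effect and ±100 for the full control effect; inhibitors lower the ELG1-luciferase luminescence signal; nearly all actives have a fitted effect of over 70% in size.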 A digest of the protocol:
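Luciferase read-out, ONE-Glo, 30 min at room temperature, follows 16 h co-exposure at 37 C of compound and the DNA-damaging agent 5-fluorouridine. Cells: HEK293T with ELG1-luciferase fusion, 2,000 per well, DMSO as vehicle.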

Assay [8] addresses Thyrotropin-releasing hormone receptor (Homo sapiens) (UniProt P34981). Briefly: qHTS for Small Molecule Agonists and Allosteric Enhancers of Human TRH Receptor: Validation Screen for Agonists (AID 493127;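 active = calcium activation more than 3 SD above the typical response in the agonist read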;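 also: intracellular calcium rise by fluo-8 fluorescence before TRH EC20 addition; 0% is about no effect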). Particulars: TRH receptor agonist cell assay; at 2 µM; stronger effect = higher value. In a few lines: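 Compound-evoked intracellular calcium release in fluo-8-loaded TRHR cells, read kinetically on FDSS (Ex 480/Em 530, 1 s/cycle) after 23 nL pintool transfer. Agonist phase preceded 10 nM TRH EC20 addition.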

Assay [9] can be described thus: Nrf2 qHTS screen for inhibitors: Validation (AID 493153; active = well fitted inhibition curve with a large enough effect in the main read-out, with a control signal flat, not every such curve was filed as active). As to conditions: Potency: luciferase luminescence; viability change: measured here: cytotoxicity max response. A digest of the protocol: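 Concentration-response on A549 ARE_Fluc reporter cells exposed 18-24 h at 37 C, 5% CO2. Cytotoxicity read first by CellTiter-Fluor fluorescence (Ex 405/Em 525), then Nrf2 inhibition by BugLite luminescence after 15 min.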

The nature of assay [10]: qHTS for Inhibitors of Cell Surface uPA Generation: Validation Assay (AID 493164).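 Also: RAW 264.7 macrophage cells exposed to compound for 18 h; 0% is about no effect.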 In a few lines: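 ATP-Lite luminescence read-out: ATP remains high when uPA activity-dependent LF translocation into the cytoplasm is blocked. RAW 264.7 cells, 18 h compound exposure at 37 C; 7-point titration, 2.45 nM to 38.3 uM final.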
For assay [11], the target named is Galactokinase (Homo sapiens) (UniProt P51570). Briefly: qHTS Validation Assay for Inhibitors of Human Galactokinase (GALK) (AID 493189). Also: 0% is about no effect. In a few lines:
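Luminescence from leftover ATP (Kinase-Glo Plus, 10 min) served as read-out after a 1 h room-temperature reaction of 5 nM GALK, 100 uM galactose and 35 uM ATP at pH8.0.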

The nature of assay [12]: Validation screen for small molecules that induce DNA re-replication in SW480 colon adenocarcinoma cells (AID 504364). Also: 0% is about no effect. A digest of the protocol: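 Image-based DNA content read-out: Hoechst stain 40 min, total nuclear fluorescence intensity (ex 405 nm, em 500-530 nm) after 48 h compound exposure of 250 SW480 cells/well at 37 C, 5% CO2, versus DMSO vehicle.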
Assay [13] addresses Peptidyl-prolyl cis-trans isomerase NIMA-interacting 1 (Homo sapiens) (UniProt Q13526). Briefly: qHTS Validation Assay to Find Inhibitors of Pin1 (AID 504536; active = well fitted inhibition curve with a large enough effect in the polarisation, with a control signal flat, not every such curve was filed as active; the % refers to the polarisation;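 also: 0% = full Pin1 enzyme wells and -100% = no-enzyme wells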). In a few lines: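 Fluorescence polarization competition: compounds (titration) displace HiFluor-488-labeled Pin1-1b peptide from Pin1 (0.3 uM final) in pH 7.5 HEPES buffer with DTT, 10 min at room temperature; %Activity normalized to no-enzyme wells, curves fitted.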

The target in assay [14] is Phosphoglycerate kinase, glycosomal (Trypanosoma brucei brucei) (UniProt P07378). Put plainly: qHTS Validation Assay to Find Inhibitors of Phosphoglycerate Kinase (AID 504547).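 Also: control wells lack PGK and mark full inhibition.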 In a few lines:
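Compounds are pinned into the substrate/PGK mixture, and GAPDH (100nM final) is added to start the reaction by producing 1,3-BPG. After 60 minutes at room temperature, Kinase-Glo Plus is added and luminescence is measured 10 minutes later.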

The target of assay [15] is phosphoglycerate mutase (Leishmania major) (UniProt Q4Q090). Briefly: qHTS Validation Assay to Find Inhibitors of Phosphoglycerate Mutase (AID 504548). Also: series mostly up to about 58 µM; % is scaled to controls: 0 for no effect and ±100 for the full control effect. As to conditions: Potency: inhibition qHTS. A digest of the protocol: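 Lm PGAM 1.25nM final; 100 mM TEA pH 7.6, 5 mM MgCl2, 0.01% Tween-20; 45 min RT; Kinase-GloPlus, 10 min; end-point luminescence. Enzyme-free wells as negative controls.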
Chain of phosphoglycerate mutase (Leishmania major) (Q4Q090 1-553): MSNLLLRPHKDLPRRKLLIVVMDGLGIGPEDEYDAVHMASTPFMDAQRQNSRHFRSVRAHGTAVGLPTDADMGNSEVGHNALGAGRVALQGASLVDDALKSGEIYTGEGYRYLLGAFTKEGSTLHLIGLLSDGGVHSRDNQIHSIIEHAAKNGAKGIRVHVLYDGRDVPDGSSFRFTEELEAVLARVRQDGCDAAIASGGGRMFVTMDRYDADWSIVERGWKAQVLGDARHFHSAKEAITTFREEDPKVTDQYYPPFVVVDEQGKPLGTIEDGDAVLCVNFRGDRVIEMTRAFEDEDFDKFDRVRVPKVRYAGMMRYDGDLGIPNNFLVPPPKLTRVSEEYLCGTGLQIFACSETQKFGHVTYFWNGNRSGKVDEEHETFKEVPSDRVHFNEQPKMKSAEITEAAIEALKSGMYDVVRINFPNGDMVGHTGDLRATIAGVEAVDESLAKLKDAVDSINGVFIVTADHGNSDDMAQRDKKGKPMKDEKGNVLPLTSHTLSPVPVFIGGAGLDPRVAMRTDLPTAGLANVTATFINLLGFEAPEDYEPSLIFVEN

In assay [16] the target is Ubiquitin carboxyl-terminal hydrolase 1 (Homo sapiens) (UniProt O94782). Briefly: Inhibitors of USP1/UAF1: Pilot qHTS (AID 504865). Also: nearly all actives have a fitted effect of over 35% in size. Also: potency is read from the fitted curve at half-maximal effect. A digest of the protocol: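 1nM USP1/UAF1 + cpd, 15 min RT; start w/ Ub-Rho 150nM final; kinetic FL 480/540 nm, 6 reads q60 s. Buffer 50mM HEPES pH 7.8, 0.5mM EDTA, 1mM TCEP, 0.01% Tween-20, 0.1 mg/ml BSA.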
Chain of Ubiquitin carboxyl-terminal hydrolase 1 (Homo sapiens) (O94782 whole entry, looked up): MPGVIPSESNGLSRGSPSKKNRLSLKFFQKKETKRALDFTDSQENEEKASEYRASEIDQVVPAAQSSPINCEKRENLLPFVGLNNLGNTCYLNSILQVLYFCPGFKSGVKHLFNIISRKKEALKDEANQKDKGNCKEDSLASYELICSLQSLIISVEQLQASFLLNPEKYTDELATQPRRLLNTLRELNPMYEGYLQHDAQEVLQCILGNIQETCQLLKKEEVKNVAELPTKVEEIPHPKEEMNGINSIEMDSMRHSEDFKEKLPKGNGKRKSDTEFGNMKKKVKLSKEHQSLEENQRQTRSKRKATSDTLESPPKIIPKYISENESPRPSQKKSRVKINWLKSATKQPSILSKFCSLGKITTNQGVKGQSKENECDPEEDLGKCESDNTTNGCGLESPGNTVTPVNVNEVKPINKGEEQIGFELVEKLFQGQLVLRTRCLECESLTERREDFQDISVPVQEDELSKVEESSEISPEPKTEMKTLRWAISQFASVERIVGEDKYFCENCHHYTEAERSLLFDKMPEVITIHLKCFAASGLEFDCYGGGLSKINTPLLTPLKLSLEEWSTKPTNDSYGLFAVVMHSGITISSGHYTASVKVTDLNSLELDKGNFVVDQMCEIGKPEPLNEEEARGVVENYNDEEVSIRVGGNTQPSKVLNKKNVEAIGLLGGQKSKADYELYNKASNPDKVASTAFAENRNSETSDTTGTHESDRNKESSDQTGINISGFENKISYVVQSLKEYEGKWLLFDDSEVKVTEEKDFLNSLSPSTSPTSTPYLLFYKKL
Assay [17] in a line: qHTS for Inhibitors of ATXN expression: Validation of Cytotoxic Assay (AID 588349). Also: % is scaled to controls: 0 for no effect and ±100 for the full control effect. A digest of the protocol: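 Cytotoxicity counter-screen: ATP-based luminescent viability (CellTiter Glo) after 72 hr exposure of HEK293 cells to a compound titration at 37 degrees C.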
For assay [18], the target named is D(1A) dopamine receptor (Homo sapiens) (UniProt P21728). Put plainly: HTS Assay for Allosteric Agonists of the Human D1 Dopamine Receptor: Primary Screen for Agonists (AID 488981). Also: potency is read from the fitted curve at half-maximal effect. A digest of the protocol: as §1
Chain of D(1A) dopamine receptor (Homo sapiens) (P21728 whole entry, looked up): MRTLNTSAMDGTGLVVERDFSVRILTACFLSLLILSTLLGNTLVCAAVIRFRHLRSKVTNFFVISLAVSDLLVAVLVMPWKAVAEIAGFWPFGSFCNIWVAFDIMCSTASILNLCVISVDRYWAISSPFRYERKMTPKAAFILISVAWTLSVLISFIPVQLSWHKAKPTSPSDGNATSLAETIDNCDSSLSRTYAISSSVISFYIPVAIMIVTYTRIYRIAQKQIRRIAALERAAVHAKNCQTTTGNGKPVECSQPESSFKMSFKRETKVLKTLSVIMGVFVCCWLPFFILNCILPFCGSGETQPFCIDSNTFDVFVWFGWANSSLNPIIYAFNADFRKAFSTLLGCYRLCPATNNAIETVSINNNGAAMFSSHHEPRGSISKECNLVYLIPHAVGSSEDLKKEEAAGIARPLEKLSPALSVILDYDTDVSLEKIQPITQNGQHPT

Results filed as inconclusive are left out. Calls of active or inactive are those of the source. Unless noted, calls follow the shape of the dose curve; as a rule, active = well fitted curve in the direction sought with a large enough effect; inconclusive = small, poorly fitted or top-dose-only effect, or another doubt; inactive = no such curve, though single readings can be large; an effect the other way counts as inactive or inconclusive.

Chain of Methanococcus maripaludis chaperonin (MmCpn) (Q6LX38 1-543): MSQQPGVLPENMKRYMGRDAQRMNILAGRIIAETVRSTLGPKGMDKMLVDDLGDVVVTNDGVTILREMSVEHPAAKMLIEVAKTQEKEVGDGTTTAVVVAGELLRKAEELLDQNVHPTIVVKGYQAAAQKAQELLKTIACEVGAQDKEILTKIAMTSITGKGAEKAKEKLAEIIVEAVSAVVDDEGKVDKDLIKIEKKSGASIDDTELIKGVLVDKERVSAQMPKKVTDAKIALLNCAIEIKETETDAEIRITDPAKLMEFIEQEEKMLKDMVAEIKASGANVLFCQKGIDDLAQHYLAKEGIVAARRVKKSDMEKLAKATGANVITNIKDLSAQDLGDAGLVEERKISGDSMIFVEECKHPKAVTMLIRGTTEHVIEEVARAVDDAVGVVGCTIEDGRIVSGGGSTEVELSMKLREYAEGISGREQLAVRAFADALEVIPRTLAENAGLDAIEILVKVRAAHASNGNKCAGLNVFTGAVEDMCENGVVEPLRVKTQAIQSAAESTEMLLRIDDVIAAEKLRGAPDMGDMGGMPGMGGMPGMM
Chain of Thyrotropin receptor (Homo sapiens) (P16473 whole entry, looked up): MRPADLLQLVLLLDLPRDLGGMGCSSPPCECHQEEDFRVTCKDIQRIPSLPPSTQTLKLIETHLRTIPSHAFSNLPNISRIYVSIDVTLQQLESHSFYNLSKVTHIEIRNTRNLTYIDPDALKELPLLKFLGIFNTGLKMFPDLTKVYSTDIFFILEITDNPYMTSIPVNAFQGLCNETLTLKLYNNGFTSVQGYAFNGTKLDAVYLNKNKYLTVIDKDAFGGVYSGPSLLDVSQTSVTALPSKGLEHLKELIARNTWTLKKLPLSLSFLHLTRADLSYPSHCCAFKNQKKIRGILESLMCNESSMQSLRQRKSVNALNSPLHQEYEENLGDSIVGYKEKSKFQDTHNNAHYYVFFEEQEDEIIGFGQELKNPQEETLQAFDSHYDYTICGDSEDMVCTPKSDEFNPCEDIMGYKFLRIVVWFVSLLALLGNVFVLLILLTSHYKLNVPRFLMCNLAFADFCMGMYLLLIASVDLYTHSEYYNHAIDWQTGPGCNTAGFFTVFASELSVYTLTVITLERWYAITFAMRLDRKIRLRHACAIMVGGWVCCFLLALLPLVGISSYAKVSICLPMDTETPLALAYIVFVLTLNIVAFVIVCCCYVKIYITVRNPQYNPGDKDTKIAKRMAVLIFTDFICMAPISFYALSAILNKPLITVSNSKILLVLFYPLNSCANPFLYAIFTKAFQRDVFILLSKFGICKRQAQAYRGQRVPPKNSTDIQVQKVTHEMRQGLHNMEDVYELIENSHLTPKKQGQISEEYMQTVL
Chain of Thyrotropin-releasing hormone receptor (Homo sapiens) (P34981 whole entry, looked up): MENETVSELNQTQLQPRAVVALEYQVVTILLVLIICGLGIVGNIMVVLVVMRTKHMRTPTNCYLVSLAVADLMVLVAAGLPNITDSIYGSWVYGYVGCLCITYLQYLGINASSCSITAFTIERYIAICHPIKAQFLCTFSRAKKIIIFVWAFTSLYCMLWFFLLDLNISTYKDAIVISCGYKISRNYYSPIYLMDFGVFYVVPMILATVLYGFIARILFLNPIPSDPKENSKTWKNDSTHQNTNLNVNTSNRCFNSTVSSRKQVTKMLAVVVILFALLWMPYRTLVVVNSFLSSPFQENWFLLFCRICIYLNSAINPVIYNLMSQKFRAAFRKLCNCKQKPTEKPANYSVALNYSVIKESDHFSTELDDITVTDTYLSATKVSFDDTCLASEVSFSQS
Chain of Phosphoglycerate kinase, glycosomal (Trypanosoma brucei brucei) (P07378 whole entry, looked up): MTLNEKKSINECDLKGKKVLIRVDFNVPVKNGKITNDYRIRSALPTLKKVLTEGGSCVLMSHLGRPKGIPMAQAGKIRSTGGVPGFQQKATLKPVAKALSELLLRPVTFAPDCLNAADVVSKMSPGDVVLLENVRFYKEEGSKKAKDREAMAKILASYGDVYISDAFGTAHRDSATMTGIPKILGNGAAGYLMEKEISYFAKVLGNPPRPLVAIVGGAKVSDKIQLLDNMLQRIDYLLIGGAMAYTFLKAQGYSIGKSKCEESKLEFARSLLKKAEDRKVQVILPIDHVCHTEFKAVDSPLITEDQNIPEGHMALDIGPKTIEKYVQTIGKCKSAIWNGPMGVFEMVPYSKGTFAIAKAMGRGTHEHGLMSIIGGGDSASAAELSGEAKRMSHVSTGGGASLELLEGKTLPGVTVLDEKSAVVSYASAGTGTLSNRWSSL
Chain of Galactokinase (Homo sapiens) (P51570 whole entry, looked up): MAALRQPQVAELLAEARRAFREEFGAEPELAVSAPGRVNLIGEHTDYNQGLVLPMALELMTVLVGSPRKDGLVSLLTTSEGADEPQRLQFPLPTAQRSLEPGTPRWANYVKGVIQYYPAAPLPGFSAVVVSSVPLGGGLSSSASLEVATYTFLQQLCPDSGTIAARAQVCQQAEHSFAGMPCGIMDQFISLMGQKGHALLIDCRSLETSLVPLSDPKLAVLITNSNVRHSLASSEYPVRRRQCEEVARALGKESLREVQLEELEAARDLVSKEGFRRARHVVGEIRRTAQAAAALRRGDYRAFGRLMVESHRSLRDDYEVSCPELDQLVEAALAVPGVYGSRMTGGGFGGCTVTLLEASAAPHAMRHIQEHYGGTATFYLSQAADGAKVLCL
Chain of Peptidyl-prolyl cis-trans isomerase NIMA-interacting 1 (Homo sapiens) (Q13526 whole entry, looked up): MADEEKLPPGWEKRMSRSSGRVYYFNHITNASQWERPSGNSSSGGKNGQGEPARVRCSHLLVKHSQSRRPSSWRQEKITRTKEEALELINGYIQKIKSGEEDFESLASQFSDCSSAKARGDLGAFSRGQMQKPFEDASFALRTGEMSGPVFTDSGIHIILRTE

For the compound `Oc1ccc(C2CNCc3sccc32)cc1O` (configuration not stated), the outcome in assay [1], in assay [2], in [3] and in assay [10] was inactive. For the same compound, the Potency result in [4], in assay [6], in assay [7], in assay [9], in assay [11] and in assay [12] was “inactive” each time. The Potency entry in assay [13], in assay [14], in assay [15] and in [16] was “inactive” each time. Moreover, in [5], the Potency is 0.199 µM (active). Further, the activation in assay [8] is 1.75% (inactive). Further, the viability change in assay [9] was -11.4%.

Regarding `COc1cc(OC)c(/C=C2/C(=O)Nc3ccccc32)c(OC)c1`, the outcome in assay [1], in assay [2], in assay [3] and in [10] was inactive. Moreover, the Potency entry in assay [4], in assay [5], in assay [11], in [13], in assay [14] and in assay [16] was “inactive” in each case. For the same compound, in assay [8], the activation was 1.38% (inactive).

Consider `NCCCCCCCCCCN`, for which the call in assay [1], in assay [2] and in assay [3] was inactive. The Potency result in assay [4], in [5], in assay [6], in assay [7], in assay [9] and in assay [11] was “inactive” in each case. The Potency result in [12], in assay [13], in [14], in [15] and in assay [16] was “inactive” throughout. Also, in assay [8], the activation is 0.938% (inactive). Besides, the viability change in assay [9] was -2.16%.

`CC(C)(C=O)Cc1cc(C(C)(C)C)c(O)c(C(C)(C)C)c1`: the outcome in [1], in assay [2], in assay [3] and in [10] was inactive. The Potency result in assay [6], in [7], in [9], in assay [11], in assay [12] and in assay [13] was “inactive” in each case. Further, the Potency result in assay [14], in [15] and in [16] was “inactive” throughout. The activation in assay [8] is -9.5% (inactive). In addition, the viability change in assay [9] was found to be 5.81%.

Take `C=CC(N)CCC(=O)O` (configuration not stated): the call in assay [1], in assay [2], in assay [3] and in assay [10] was inactive. Also, the Potency entry in [6], in [7], in assay [9], in [11], in assay [12] and in assay [14] was “inactive” in each case. Further, the Potency entry in assay [15], in assay [16] and in assay [17] was “inactive” each time. The activation in assay [8] was -0.0625% (inactive). Also, the viability change in assay [9] was 4.81%.

`O=c1[nH]c2cc(C(F)(F)F)ccc2n1-c1cc(C(F)(F)F)ccc1O`: the compound was called inactive in [1], in [2], in [3] and in [10]. Further, the Potency entry in assay [4], in assay [6], in assay [7], in assay [9], in [11] and in assay [12] was “inactive” each time. Besides, the Potency result in assay [14], in [15] and in assay [17] was “inactive” throughout. Moreover, the activation in assay [8] was 1.88% (inactive). In addition, the viability change in assay [9] was -2.14%.

Take `CCCCCCCCCCCCCCCC(=O)NCC(COP(=O)([O-])OCC[N+](C)(C)C)OCC` (configuration not stated): the call in assay [1], in assay [3] and in assay [10] was inactive. The Potency in assay [18] is 12.6 µM (active); in [5], 10 µM (active); in assay [6], 18.3 µM (active); in assay [16], 79.4 µM (active). Also, the Potency entry in [4], in [9], in assay [11] and in assay [14] was “inactive” in each case. In addition, the activation in assay [8] was 0.812% (inactive). Also, the viability change in [9] came out at 10.8%.
